Bioassay records: PubChem, several laboratories
Y pestis TopoI: Yersinia pestis topoisomerase I inhibitors, primary screen, biochemical, cleavage product accumulation, plate reader, single point. DNA topoisomerase I (Yersinia pestis CO92). Y. pestis Topo-I cleavage product accumulation. activity, % at 10 µM. 0.064% of 360,000 active. AID 504884, 2011; in the data active means activity above about 50%, passing the limit was not always enough
BioA inh: M. tuberculosis BioA enzyme inhibitors, primary screen, biochemical, plate reader, single point, HTS; purified M. tuberculosis BioA enzyme; inhibition, % at 9.99 µM; 0.096% of 360,000 active; AID 602481, 2012; 7,8-diaminopelargonic acid synthase BioA (Mycobacterium tuberculosis); in the data active means inhibition above about 40%
BH1578 lux ind: inducers of Vibrio cholerae quorum light production without autoinducers, primary screen, BH1578 luxS cqsA deficient, single point; activation, % at 18.7 µM; AID 588436, 2011; 0.16% of 350,000 active; V. cholerae BH1578 lux reporter, luminescence, 6 h; in the data active means activation mostly above about 9.7%, no sharp cut-off
TcdB GH inh: TcdB glycohydrolase inhibitors, primary screen, biochemical, single point, plate reader; Toxin B (Clostridioides difficile), P18177; TcdB glycohydrolase enzymatic assay; inhibition, % at 9.99 µM; 0.24% of 350,000 active; AID 652162, 2013; in the data active means inhibition above about 10%
VHR inh abs: VHR1 phosphatase inhibitors, primary screen, biochemical, absorbance, uHTS; Dual specificity protein phosphatase 3 (Homo sapiens), P51452; recombinant VHR phosphatase, pNPP absorbance; inhibition, % at 13.3 µM; 0.52% of 290,000 active; AID 1654, 2009; in the data active means inhibition above about 50%
Hits are given with their value; – = inactive; · = no result given. This is a sample that favours compounds with a hit; in the whole collection about 0.73% have one here.

SMILES | Y pestis TopoI | BioA inh | BH1578 lux ind | TcdB GH inh | VHR inh abs
C[C@@H]1CCCCO[C@H](CN(C)C(=O)Cc2ccccc2)[C@@H](C)CN([C@H](C)CO)C(=O)c2cc(NC(=O)c3ccccc3)ccc2O1 | · | – | · | – | ·
COc1ccc(C(=O)c2c(C)oc3ccc(O)cc23)c(OC)c1 | – | – | – | – | 58
COC(=O)c1ccc(/C=N\N2CCN(c3ccccc3)CC2)cc1 | – | – | – | – | 51
C[C@H](NC(=O)C[C@H]1CC[C@H]2[C@@H](COC[C@H](O)CN2C(=O)Nc2ccccc2)O1)c1ccccc1 | · | – | · | – | ·
CC(C)c1cn(CC[C@@H]2CC[C@H](NC(=O)C3CCOCC3)[C@@H](CO)O2)nn1 | · | · | · | – | ·
O=C(Cc1ccccc1)NNC1CC(=O)N(c2ccc(Cl)cc2)C1=O (stereo not drawn) | – | · | – | – | 53
Cc1noc(C)c1S(=O)(=O)Nc1ccc2c(c1)C(=O)N([C@H](C)CO)C[C@H](C)[C@@H](CN(C)C(=O)Cc1ccccc1)OCCCC[C@H](C)O2 | · | – | · | – | ·
COc1ccc(S(=O)(=O)N2CCOCC2)cc1NC(=O)CSc1ccccc1 | – | – | – | – | –
Cc1cc(-c2ccc(NS(=O)(=O)c3ccccc3)c(C)c2)ccc1NS(=O)(=O)c1ccccc1 | – | – | – | 12 | ·
COC(=O)c1ccc(OCC(=O)Nc2ccsc2C(=O)OC)cc1 | – | – | – | – | –
Cc1ccccc1C(C(=O)NC1CCCCC1)N(C(=O)c1ccccn1)c1cccnc1 (stereo not drawn) | – | – | – | 14 | –
O=C(O)CN1C(=O)/C(=C\c2cc(Br)ccc2OCc2ccccc2Cl)SC1=S | – | – | – | – | –
C[C@@H]1CN([C@@H](C)CO)C(=O)c2cc(NS(=O)(=O)c3cn(C)cn3)ccc2O[C@@H]1CN(C)C(=O)Nc1ccc(C(F)(F)F)cc1 | · | – | · | – | ·
O=C(COC(=O)c1c[nH]c2ccccc12)NC1CCCC1 | – | – | – | – | ·
C[C@H]1CCCCO[C@H](CN(C)C(=O)c2ccccc2)[C@@H](C)CN([C@@H](C)CO)C(=O)c2cc(NC(=O)Nc3ccc(F)cc3)ccc2O1 | · | – | · | – | ·
COc1ccc(-c2nn(CC(=O)Nc3ccc(Cl)c(Cl)c3)c(=O)c3ccccc23)cc1 | – | · | – | · | 52
C[C@H]1CN([C@@H](C)CO)C(=O)c2c(c3ccccc3n2C)-c2ccccc2CO[C@H]1CN(C)C | · | – | · | 11 | ·
CC1CN(C2CCCCC2)C(=S)NC1=O (stereo not drawn) | – | – | 39.1 | – | ·
O=C(NC1CCCCC1)C(c1ccc(Cl)cc1)N(C(=O)c1ccccn1)c1cccnc1 (stereo not drawn) | · | · | · | · | 57
O=C(CN1CCOCC1)N[C@@H]1CC[C@H](CCNC(=O)C2CCC2)O[C@H]1CO | · | – | · | – | ·
O=C(Cc1ccccn1)NCC[C@H]1CC[C@@H](NC(=O)Nc2ccccc2)[C@@H](CO)O1 | · | – | · | – | ·
COc1cc2oc3ccc(C#Cc4ccccn4)cc3c(=O)c2cc1OC | – | – | – | 11 | ·
Cc1ccc(NC(=O)Cc2noc3ccccc23)cc1 | – | – | – | · | –
CO[C@@H]1CN(C)C(=O)c2ccc(NS(=O)(=O)c3ccccc3F)cc2OC[C@@H](C)NC[C@H]1C | · | – | · | – | ·
O=C(c1ccc2c(c1)OCO2)N1CC[C@@H]2[C@@H](CO)Nc3ccc(-c4ccc(F)cc4)cc3[C@@H]21 | · | – | · | – | ·
SMILES | Y pestis TopoI | BioA inh | BH1578 lux ind | TcdB GH inh | VHR inh abs
CCOc1ccc(C(=O)/C=C/Nc2ccc(S(=O)(=O)Nc3cc(C)nc(C)n3)cc2)cc1 | · | · | · | – | 50
COc1ccccc1C(=O)N1C[C@@H]2[C@H](c3ccccc31)[C@@H](CO)N2C(=O)Nc1ccccc1 | · | – | · | – | ·
COC(=O)c1ccccc1NC(=O)C1CC=CCC1C(=O)O (stereo not drawn) | – | – | – | · | –
CN1CCN(C(=O)C[C@@H]2CC[C@H]3[C@@H](COC[C@@H](O)CN3C(=O)Cc3ccccc3)O2)CC1 | · | – | · | – | ·
COc1ccc(NC(=O)N(C)C[C@H]2Oc3ccc(NS(=O)(=O)c4ccccc4)cc3CC(=O)N([C@@H](C)CO)C[C@H]2C)cc1 | · | · | · | – | ·
N#Cc1ccc(C23CC4(C2)[C@H](CN(Cc2ccc(C(F)(F)F)cc2)[C@@H]4c2ccccc2)C3c2ccc(Cl)nc2)cc1 (stereo partly drawn) | · | · | · | – | –
CCOC(=O)c1sc(N)c(C(N)=O)c1C | – | – | – | – | –
CCC(=O)N1CCC2(CC1)CN(Cc1ccccc1Cl)[C@H](CO)c1c2c2ccc(OC)cc2n1C | · | · | · | – | ·
CC(C)CCN1C(N(C)C)=NC[C@@H]1C | – | – | 26 | – | ·
O=C(CN1C(=O)COc2ccccc21)c1cccc(Cl)c1 | – | – | – | · | –
Cc1cccc(NC(=O)[C@@H]2CCCN2C(=O)OC(C)(C)C)c1 | – | – | – | – | 58
O=C(C[C@H]1CC[C@H]2[C@@H](COC[C@H](O)CN2C(=O)c2ccccc2)O1)N1CCOCC1 | · | – | · | – | ·
Nc1nc(Cl)cc(NCCc2ccc(O)cc2)n1 | – | · | – | 14 | –
CC(C)CN(C(=O)COC(=O)c1cc2ccccc2cc1O)c1c(N)n(Cc2ccccc2)c(=O)[nH]c1=O | 80 | – | – | – | ·
COc1ccc(-c2csc3ncnc(N4CCN(CCO)CC4)c23)cc1 | – | · | – | – | 57
CCCOC(=O)NC1CCS(=O)(=O)C1 (stereo not drawn) | – | – | 17 | · | –
c1ccc(Cn2nnc3c(N4CCN(Cc5ccc6c(c5)OCO6)CC4)ncnc32)cc1 | – | – | – | · | 51
Oc1ccc(CCNc2ncnc3ccc(Cl)cc23)cc1 | – | – | – | 11 | –
O=C(/C=C/c1ccccc1)Nc1cccnc1Cl | – | – | – | 16 | –
CCCNC(=O)N1[C@H](CNC(=O)CC)[C@H](c2ccc(C3=CCCC3)cc2)[C@@H]1CO | · | – | · | – | ·
O=C(Nc1ccc(Cl)cc1)Nc1ccccc1C(=O)O | – | – | – | – | 57
CCCNC(=O)N1C[C@H]2[C@@H](c3ccccc31)[C@@H](CO)N2C(=O)c1ccncc1 | · | – | · | – | ·
O=S(=O)(NCC(c1cccnc1)N1CCc2ccccc2C1)c1ccccc1 (stereo not drawn) | – | – | – | – | –
FC(F)(F)c1nnc2sc(-c3ccncc3)nn12 | – | – | – | · | –
COC(=O)c1ccc(C23CC4(C2)[C@H](CN(Cc2ccc(C(F)(F)F)cc2)[C@@H]4c2ccccc2)C3c2ccc(Cl)nc2)cc1 (stereo partly drawn) | · | · | · | 12 | –
